Sampled rows, rich in hits. Any-hit rate of the full collection: about 4.5%.
GAA850 FXN act = increases GAA850 frataxin promoter reporter activity | activation, % at 6 µM | HEK293 lucGAA850 FXN promoter luciferase reporter, 24 h; percent of 10 µM SAHA response | AID 540364 | 360,000 compounds, 0.56% hits;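 active means activation above the average of all compounds screened plus 3 SD, cutoff fixed separately per campaign, cut at about 7.5% in these data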;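 further: 0% = DMSO wells and 100% = 10 µM SAHA wells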
hgDAF12 agonist = activates the H. glycines DAF-12 receptor ligand-binding domain | HEK293 GAL4-hgDAF12 UAS-luciferase reporter, agonist luminescence; normalized to butyrate control | activation, % at 6.8 µM | 370,000 compounds, 1.8% hits;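 active means activation above a cutoff set at the mean of all screened compounds plus 3 SD, cut at about 10% in these data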;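 further: 0% = DMSO wells and 100% = sodium butyrate wells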
DAX1 inh-1 = NR0B1 (DAX1) inhibition. HEK293 Gal4-DAX1 luciferase reporter, luminescence. inhibition, % at 6.75 µM. 340,000 compounds, 0.99% hits;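 active means inhibition above the mean over all tested compounds plus 3 SD, cut at about 4.2% in these data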;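 further: 0% = DAX1-transfected cells with DMSO and 100% = empty-vector control cells with DMSO; inhibition shows as a rise in luminescence from relieved DAX1 repression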
Target sequence (P51843 207-470 limits assumed): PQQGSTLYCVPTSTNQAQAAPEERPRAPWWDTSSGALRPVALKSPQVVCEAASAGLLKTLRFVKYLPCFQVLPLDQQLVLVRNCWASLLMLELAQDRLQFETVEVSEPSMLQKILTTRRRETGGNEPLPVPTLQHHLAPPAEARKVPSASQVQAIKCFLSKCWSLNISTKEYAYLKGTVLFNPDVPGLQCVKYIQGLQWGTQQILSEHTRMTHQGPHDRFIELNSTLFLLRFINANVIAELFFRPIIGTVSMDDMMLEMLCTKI
DAX1 inh-2 = inhibitors of DAX1 repression of SF-1 activated StAR promoter; 370,000 compounds, 1.1% hits; HEK293T StAR-luciferase reporter, SF-1/DAX-1 repression relief; AID 652010; inhibition, % at 6.8 µM;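 active means inhibition above the mean over all tested compounds plus 3 SD, cut at about 3.6% in these data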;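 further: 0% = DAX-1 cells with DMSO and 100% = cells lacking DAX-1 with DMSO; higher inhibition means more luminescence from relief of DAX-1 repression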
hcDAF12 agonist = activators of H. contortus DAF-12 nuclear receptor | HEK293 hcDAF-12 lit1-tk-luc reporter, luminescence; 0% DMSO, 100% Δ7-dafachronic acid | activation, % at 6.8 µM | 370,000 compounds, 1.4% hits | AID 652067;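 active means activation above the mean of all tested compounds plus 3 SD, cut at about 5.5% in these data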;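 further: 100% = response to 3 µM Δ7-dafachronic acid high control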
ssDAF12 agonist = S. stercoralis DAF-12 activation, primary screen. HEK293 ssDAF-12/GRIP1 lit1-tk-luc reporter, luminescence; % of 3 µM dafachronic acid response. activation, % at 6.8 µM. 370,000 compounds, 1% hits. AID 652126;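 active means activation above the mean over all tested compounds plus 3 SD, cut at about 0.9% in these data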;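 further: 0% = DMSO-only wells and 100% = 3 µM delta7-dafachronic acid wells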
LXRb hcDAF ctr = counter-screen for hcDAF-12 agonists: agonists of human LXR-beta; HEK293 Gal4-LXR tk-luc reporter, luminescence, 24 h; normalized: DMSO 0%, positive control 100%; 3,400 tested, under 10 active; activation, % at 6.8 µM; shares compounds with hcDAF12 agonist;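 active means mean percent activation of the reporter above a cutoff set as the average over tested compounds plus their standard deviation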
hcDAF12 conf = hcDAF-12 agonism, confirmation assay. shares compounds with hcDAF12 agonist. HEK293 hcDAF-12 lit1-tk-luc reporter, luminescence; % of Δ7-dafachronic acid response. activation, % at 6.8 µM. 3,400 compounds, 61% hits;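 active means mean activation across triplicate tests above the threshold derived from the earlier primary screen, cut at about 5.5% in these data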;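 further: 0% = DMSO only wells and 100% = 3 µM Δ7-dafachronic acid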
hgDAF12 conf = hgDAF-12 agonism, confirmation assay. shares compounds with hgDAF12 agonist. HEK293 GAL4-hgDAF12 luciferase reporter, agonist mode; percent of butyrate response. activation, % at 6.8 µM. 3,300 compounds, 80% hits. AID 743050;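 active means mean activation over triplicate wells above the hit cutoff derived from the earlier primary screen, cut at about 11% in these data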;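 further: 0% = DMSO low control and 100% = 2 mM sodium butyrate high control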
LXR ag 2 = activates human LXR-beta, counter-screen for DAF-12 agonists | shares compounds with hgDAF12 agonist | activation, % at 6.8 µM | HEK293 Gal4-LXR luciferase reporter, 24 h | 3,300 tested, under 10 active;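 active means mean activation of the triplicate above a set limit carried over from the primary screen, none filed active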
Starred values were filed as active, the others as inactive; x = not tested or not shown.

SMILES	GAA850 FXN act	hgDAF12 agonist	DAX1 inh-1	DAX1 inh-2	hcDAF12 agonist	ssDAF12 agonist	LXRb hcDAF ctr	hcDAF12 conf	hgDAF12 conf	LXR ag 2
CC(C)C[C@H]1COc2cc(Br)ccc2S(=O)(=O)N1Cc1cn(Cc2ccc(Br)cc2)nn1	x	0	x	0	-1	-2	x	x	x	x
C[C@H]1[C@@H](c2ccccc2)OC(O)([C@H](Cc2ccccc2)NC(=O)OC(C)(C)C)CN1C (stereo not given in full)	x	-1	x	x	-1	-2	x	x	x	x
Cc1cc(C)c2c(N)c(-c3nc4ccccc4[nH]3)sc2n1	2	13*	5.0*	3	16*	2.6*	0	10*	14*	0
Oc1cccc(/C=C/c2ccc3cccc(O)c3n2)c1	4	23*	3	3.6*	26*	4.7*	2	21*	28*	1
O=C(Nc1ccccc1C(=O)N/N=C/c1ccccc1)c1ccco1	5	4	-1	0	3	1	x	x	x	x
O=C(Nc1nc2ccccc2n1CCN1CCCC1)c1ccc(Cl)cc1	2	18*	1	1	7.3*	0	1	9.5*	16*	0
Cc1cc(=O)oc2cc(NC(=O)c3cc(F)ccc3F)ccc12	3	3	1	2	0	-1	x	x	x	x
Cn1cc(/C=C/C(=O)c2ccccc2)c2ccccc21	0	14*	-1	2	12*	1.4*	2	13*	22*	1
COc1ccc(N2Cc3ccccc3C2=O)cc1	1	21*	-1	2	4	0	x	x	16*	1
O=C(O)C1C2CCC(O2)C1C(=O)Nc1ccc(F)cc1 (stereo not given)	7	0	-1	0	1	-1	x	x	x	x
CSc1ccc(/C=N/NC(=O)c2ccccc2Cl)cc1	-1	18*	1	-1	4	-1	x	x	13*	0
CC(C)NC(=O)Cn1c(-c2cncs2)nc2ccccc21	x	0	x	0	-1	-2	x	x	x	x
CN(C)c1cccc(-c2cnc(N3CCC(C(N)=O)CC3)s2)c1	x	17*	x	x	6.7*	1.8*	2	6.0*	19*	1
Cc1cc(C(=O)COC(=O)C2=COCCO2)c(C)n1-c1ccc2c(c1)OCO2	2	5	-1	-1	1	-1	x	x	x	x
Cc1cc(SCC(=O)c2ccc(Cl)cc2)nc(=O)[nH]1	2	15*	1	3	6.8*	1.3*	2	5.8*	15*	1
Cc1occc1C(=O)Nc1ccc2ccccc2c1	0	14*	4.4*	2	11*	1.4*	1	5	16*	1
OC[C@H]1O[C@H](OCCc2ccc(O)cc2)[C@H](O)[C@@H](O)[C@@H]1O	0	0	-1	0	0	-1	x	x	x	x
CC(=O)Nc1ccc(-c2cn3cc(C)ccc3n2)cc1	3	18*	-1	3.6*	11*	0	1	7.4*	11*	0
COc1ccc(CC(=O)N2N=C(C)CC2(O)C(F)(F)F)cc1OC (stereo not given)	2	0	0	-1	0	-2	x	x	x	x
O=c1c2c(nc3cc(-c4ccccc4)[nH]n13)CCC2	3	15*	0	2	3	0	x	x	13*	1
CC(C)[C@H]1/C(=C/C2CC2)N2C(=O)C[C@@H](c3ccccc3)N=C2N1Cc1ccc2c(c1)OCO2	x	0	x	-1	-1	-2	x	x	x	x
O=C(Nc1ccc2ccccc2n1)c1ccc(Cl)cc1	3	15*	3	1	10*	1	2	7.0*	19*	1
CCOc1ccc(-n2c(SCC(=O)Nc3cccc4ccccc34)nnc2-c2ccco2)cc1	x	-1	x	-3	-1	-2	x	x	x	x
COCC1CCN(C(=O)c2cc(COc3cncc(Cl)c3)on2)C1 (stereo not given)	3	1	1	0	0	-2	x	x	x	x
Fc1ccccc1-c1ccc(/C=N/Nc2nc3ccccc3[nH]2)o1	7	21*	1	2	13*	3.4*	1	13*	18*	1
SMILES	GAA850 FXN act	hgDAF12 agonist	DAX1 inh-1	DAX1 inh-2	hcDAF12 agonist	ssDAF12 agonist	LXRb hcDAF ctr	hcDAF12 conf	hgDAF12 conf	LXR ag 2
COc1cc(SC)ccc1C(=O)NCCOc1ccc(F)cc1	5	17*	1	3	4	-1	x	x	10	0
O=C(COc1ccccc1)N1CCc2ccccc21	4	14*	1	1	8.5*	-1	1	6.4*	12*	1
Cc1cccnc1Nc1nc(-c2ccc(F)cc2)cs1	6	18*	6.2*	3	10*	1.9*	1	8.2*	16*	1
O=C(NNC(=S)Nc1ccc(Cl)cc1)c1cccs1	2	14*	3	2	2	-1	x	x	7	0
CC(C)c1ccc(OCc2nc(-c3ccccn3)no2)c(Br)c1	7	15*	0	4.1*	7.6*	0.9*	1	7.0*	16*	1
NS(=O)(=O)c1ccc(N/C=C\C(=O)c2ccc(F)cc2)cc1	7	16*	1	4.2*	6.7*	0	1	5	13*	1
O=C(Nc1nccs1)c1csc2c1CCCC2	0	14*	1	0	7.2*	0	0	4	10	0
Cc1ccc(Nc2nc(-c3ccncc3)cs2)cc1	4	16*	1	4.2*	8.9*	2.4*	1	7.2*	19*	1
COc1ccc(OC)c(NC(=O)c2cc3c(=O)n4ccccc4nc3n2C)c1	2	4	0	1	-1	-1	x	x	x	x
CCCCOc1ccc(/C=C/C(=O)NCCc2nc3ccccc3[nH]2)cc1	-3	-1	-1	-1	-3	-2	x	x	x	x
CC(/C=N/Nc1nnc2c(n1)[nH]c1ccccc12)=C\c1ccco1	1	x	0	x	x	x	x	x	x	x
N#Cc1ccc(NCC(=O)Nc2ccc3c(c2)OCCO3)cc1	0	-1	0	-1	1	-2	x	x	x	x

Assay outcomes as filed in PubChem.
